# The supplement of paper PMC7556523
# Tested on: Sporothrix brasiliensis CBS 133006
# Assay: growth inhibition relative to untreated control; higher = more growth inhibition (more antifungal activity), active = 80 or more; extreme values may be limits of the assay
# Settings: 1 µM; 48 h
# Method in brief: (§1)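 Before testing, the reference isolates were kept in brain heart infusion broth with 2% glucose at 36°C for 7 days to give yeast-form cells. These cells, at 1 x 10^5 CFU/ml, received library compounds at a final 1 μM and were held 48 h at 35°C in 5% CO2. Growth was checked by eye under an inverted light microscope and quantified spectrophotometrically in quadruplicate, and the value is percent growth inhibition versus untreated cells.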
row,SMILES,growth inhibition
1,CO/C=C(/C(=O)OC)c1ccccc1Oc1cc(Oc2ccccc2C#N)ncn1,95.5% (active)
2,CCc1nn(C)c(C(=O)NCc2ccc(Oc3ccc(C)cc3)cc2)c1Cl,93.2% (active)
3,CC1(C)OB(O)c2ccc(C3=NOC(c4cc(Cl)c(F)c(Cl)c4)(C(F)(F)F)C3)cc21 (stereo not drawn),0.5% (inactive)
4,Nc1c2c(nc3sc4c(c13)CCCC4)CCCC2,6.75% (inactive)
5,CO[C@@H]1CN(c2ccc(C#CC3(O)CN4CCC3CC4)c(Cc3ccccc3)n2)C[C@H]1O (stereo partly drawn),9.75% (inactive)
6,Cc1nn(C)c(C)c1NS(=O)(=O)c1c(Cl)cc(-c2ccnc(N3CCNCC3)c2)cc1Cl,15.2% (inactive)
7,CO/N=C(\C(=O)OC)c1ccccc1CO/N=C(\C)c1cccc(C(F)(F)F)c1,96.8% (active)
8,CC(C)(C)C(O)C(Oc1ccc(-c2ccccc2)cc1)n1cncn1 (stereo not drawn),67.5% (inactive)
9,CC1COC(Cn2cncn2)(c2ccc(Oc3ccc(Cl)cc3)cc2Cl)O1 (stereo not drawn),97% (active)
10,Cc1nn(Cc2ccccc2)c(Cl)c1C(=O)NC1CCCCCC1,21.5% (inactive)
11,Cc1cc(C2=NOC(c3cc(Cl)c(F)c(Cl)c3)(C(F)(F)F)C2)ccc1C(=O)NCc1ccc2c(c1)C(C)(C)OB2O (stereo not drawn),14.5% (inactive)
12,Cc1cccc(C(=O)Nc2ccnc(N(C)C3CCN(CC(C)C)CC3)c2)c1,5.5% (inactive)
13,O=C1O[C@@H](COc2ccon2)CN1c1cc(F)c(C2=CCN(Cc3ccccc3)CC2)c(F)c1,2% (inactive)
14,O=C1O[C@@H](CO)CN1c1cc(F)c(C2=CCN(Cc3ccccc3)CC2)c(F)c1,6.75% (inactive)

# Tested on: Sporothrix schenckii ATCC 32286
# Assay: as above
# Settings: 1 µM; 48 h
# Method in brief: as §1
row,SMILES,growth inhibition
1,CO/C=C(/C(=O)OC)c1ccccc1Oc1cc(Oc2ccccc2C#N)ncn1,27.5% (inactive)
2,CCc1nn(C)c(C(=O)NCc2ccc(Oc3ccc(C)cc3)cc2)c1Cl,96.5% (active)
3,CC1(C)OB(O)c2ccc(C3=NOC(c4cc(Cl)c(F)c(Cl)c4)(C(F)(F)F)C3)cc21 (stereo not drawn),18% (inactive)
4,Nc1c2c(nc3sc4c(c13)CCCC4)CCCC2,17% (inactive)
5,CO[C@@H]1CN(c2ccc(C#CC3(O)CN4CCC3CC4)c(Cc3ccccc3)n2)C[C@H]1O (stereo partly drawn),5.5% (inactive)
6,Cc1nn(C)c(C)c1NS(=O)(=O)c1c(Cl)cc(-c2ccnc(N3CCNCC3)c2)cc1Cl,17.5% (inactive)
7,CO/N=C(\C(=O)OC)c1ccccc1CO/N=C(\C)c1cccc(C(F)(F)F)c1,40% (inactive)
8,CC(C)(C)C(O)C(Oc1ccc(-c2ccccc2)cc1)n1cncn1 (stereo not drawn),61.8% (inactive)
9,CC1COC(Cn2cncn2)(c2ccc(Oc3ccc(Cl)cc3)cc2Cl)O1 (stereo not drawn),70.2% (inactive)
10,Cc1nn(Cc2ccccc2)c(Cl)c1C(=O)NC1CCCCCC1,3% (inactive)
11,Cc1cc(C2=NOC(c3cc(Cl)c(F)c(Cl)c3)(C(F)(F)F)C2)ccc1C(=O)NCc1ccc2c(c1)C(C)(C)OB2O (stereo not drawn),18.2% (inactive)
12,Cc1cccc(C(=O)Nc2ccnc(N(C)C3CCN(CC(C)C)CC3)c2)c1,9% (inactive)
13,O=C1O[C@@H](COc2ccon2)CN1c1cc(F)c(C2=CCN(Cc3ccccc3)CC2)c(F)c1,0% (inactive)
14,O=C1O[C@@H](CO)CN1c1cc(F)c(C2=CCN(Cc3ccccc3)CC2)c(F)c1,0.5% (inactive)
